Bioassay records from PubChem.
IMPase Li inh = qHTS Assay for Identifying the Cell-Membrane Permeable IMPase Inhibitors: Potentiation with Lithium. 210,000 compounds, 0.35% hits. Potency, µM (series often up to 59.4 µM), without a hit: at the highest dose activity, negative = IMPase inhibition, most hits filed as inhibitors. CHO-M1 cells, IP1 TR-FRET (IP-One), carbachol + lithium; active = well fitted curve in the direction sought with a large enough effect; inconclusive = small, poorly fitted or top-dose-only effect, or another doubt; inactive = no such curve, though single readings can be large; an effect the other way counts as inactive or inconclusive;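 note: IP1 builds up when IMPase is blocked and the TR-FRET signal falls; potency is the fitted concentration of half-maximal effect; plate controls were basal vehicle for no effect and high inhibitor control for full effect; nearly all actives have a fitted effect of over 50% in size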
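CHO cells stably expressing M1 receptor (2000/well) were cultured 16–30 h, then exposed to compounds with a small lithium addition for 30 min at 37C. IP1 was measured by TR-FRET competition; AC50 from Hill fits.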
ALDH1A1 block = qHTS Assay for Inhibitors of Aldehyde Dehydrogenase 1 (ALDH1A1); Potency, µM (highest dose often 75.3 µM), without a hit: at the highest dose activity, negative = inhibition, most hits filed as inhibitors; Purified ALDH1A1, NADH fluorescence, propionaldehyde substrate; 220,000 compounds, 7.3% hits; Aldehyde dehydrogenase 1A1 (Homo sapiens), P00352;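 note: potency is the fitted concentration of half-maximal effect; plate controls were no enzyme wells and a reference inhibitor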
Target sequence (P00352 whole entry, looked up): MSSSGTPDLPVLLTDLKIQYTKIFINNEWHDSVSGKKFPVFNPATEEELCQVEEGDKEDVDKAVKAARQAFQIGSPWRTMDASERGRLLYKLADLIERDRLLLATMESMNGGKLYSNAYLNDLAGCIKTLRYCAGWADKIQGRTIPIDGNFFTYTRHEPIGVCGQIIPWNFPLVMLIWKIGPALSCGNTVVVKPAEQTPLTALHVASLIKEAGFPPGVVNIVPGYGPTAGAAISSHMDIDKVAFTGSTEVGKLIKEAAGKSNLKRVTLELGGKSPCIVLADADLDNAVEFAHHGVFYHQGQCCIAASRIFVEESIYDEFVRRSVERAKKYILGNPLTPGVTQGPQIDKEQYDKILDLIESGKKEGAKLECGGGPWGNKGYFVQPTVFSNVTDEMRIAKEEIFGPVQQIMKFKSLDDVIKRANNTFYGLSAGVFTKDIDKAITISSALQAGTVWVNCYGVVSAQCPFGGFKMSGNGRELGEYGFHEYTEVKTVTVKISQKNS
HPGD block = qHTS Assay for Inhibitors of HPGD (15-Hydroxyprostaglandin Dehydrogenase); 15-hydroxyprostaglandin dehydrogenase [NAD(+)] (Homo sapiens), P15428; purified HPGD, NADH fluorescence kinetic, PGE2 substrate; Potency, µM, inactives show top-dose activity change, negative = inhibition, most hits filed as inhibitors; 150,000 compounds, 4.3% hits; AID 894, 2007; note: potency is the fitted concentration of half-maximal effect
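20 nM HPGD preincubated 15 min at room temperature with compound in 50 mM Tris-HCl pH 8, 0.01% Tween 20. Started with 1 mM NAD+ and 30 uM prostaglandin E2; NADH fluorescence (360/450 nm) read 5 times over 30-s intervals, last minus first.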
IMPase cell inh = qHTS Assay for Identifying the Cell-Membrane Permeable IMPase Inhibitors; Inositol monophosphatase 1 (Rattus norvegicus), P97697; CHO-M1 cells, IP1 accumulation, HTRF TR-FRET ratio; inhibition (IP1 accumulation), % at 46.1 µM; 120,000 tested, under 10 active; active = well fitted curve in the direction sought with a large enough effect in the signal ratio, not every such curve was filed as active; inconclusive = small, poorly fitted or top-dose-only effect, or a change in a side signal; inactive = no such curve, though single readings can be large or run the other way; the % refers to the signal ratio;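 note: cells stimulated with carbachol in lithium chloride buffer; plate controls were DMSO basal wells for no effect and reference inhibitor wells for full effect; higher means more IMPase inhibition seen as more IP1 and lower FRET ratio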
Target sequence (P97697 whole entry, looked up): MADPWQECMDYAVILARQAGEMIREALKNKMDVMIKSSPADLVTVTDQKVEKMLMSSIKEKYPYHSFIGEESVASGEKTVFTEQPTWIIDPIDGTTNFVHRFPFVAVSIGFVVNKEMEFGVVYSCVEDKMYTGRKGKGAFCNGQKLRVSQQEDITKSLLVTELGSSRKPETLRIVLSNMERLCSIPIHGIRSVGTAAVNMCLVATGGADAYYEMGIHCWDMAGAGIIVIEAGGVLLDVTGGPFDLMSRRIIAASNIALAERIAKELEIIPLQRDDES
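The IP-One HTRF competitive assay in carbachol-stimulated CHO-M1 cells quantifies cellular IP1. Compounds spanned up to 46 uM final, and activity is expressed as AC50 from concentration-response fits of the ratio and donor data.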
NPSR antag = qHTS Assay for Antagonists of the Neuropeptide S Receptor: cAMP Signal Transduction; Potency, µM (doses to about 38.3 µM), inactives show top-dose activity change, negative = inhibition, hits mostly inhibitors; 220,000 compounds, 1% hits; Q6W5P4; CHO-NPSR cells, cAMP TR-FRET, antagonist mode; active = well fitted curve in the direction sought with a large enough effect; inconclusive = small, poorly fitted or top-dose-only effect, or another doubt; inactive = no such curve, though single readings can be large; an effect the other way counts as inactive or inconclusive; note: potency is the fitted concentration of half-maximal effect; nearly all actives have a fitted effect of over 50% in size
PNC assembly inh = High Content Assay for Compounds that inhibit the Assembly of the Perinucleolar Compartment. PC3M PTB-GFP, PNC prevalence imaging, 16 h; hits give low values. 140,000 compounds, 3.1% hits. AID 2417, 2010. activity change (PNC), negative = inhibition, % at 10 µM;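 active = readout at or below -70, meaning at least 70% loss of cells showing the perinucleolar compartment, a nuclear body marking cancer cells; inconclusive = readout between -30 and a set limit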;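 note: plate controls were DMSO wells for no effect and camptothecin positive control wells for full effect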
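Compounds are pinned in duplicate onto adhered PC3M cells stably expressing GFP-tagged PTB and incubated 16 h at 37 C. Cells are then fixed, nuclei stained with Hoechst, and PNC-positive cells counted.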
* = called active by the depositor; ? = inconclusive; / = no result given; [ ] = another dose, or the depositor's remark. Sampled rows, rich in hits. Any-hit rate of the full collection: about 11%. Unless noted, calls come from the whole dose curve; as a rule, active = well fitted inhibition curve with a large enough effect (not every such curve was filed as active); inconclusive = small, poorly fitted or top-dose-only effect, or another doubt; inactive = no such curve, though single readings can be large or run the other way. Unless noted, % is set by controls: 0 for no effect and ±100 for the full control effect.

SMILES	IMPase Li inh	ALDH1A1 block	HPGD block	IMPase cell inh	NPSR antag	PNC assembly inh
Cc1ccccc1NC(=O)CC1(c2ccc(N(C)C)cc2)C(=O)c2ccccc2C1=O	10%[38.3 µM]	13µM*	-20%	0	-15%[46.1 µM]	-90*
O=C(Nc1ccc(N2CCOCC2)c(S(=O)(=O)Nc2cc(Cl)ccc2Cl)c1)c1cccnc1	/	/	/	/	37%	/
Nc1cc(N)nc(SCC(=O)Nc2ccc(Br)cc2Cl)n1	-10%[38.3 µM]	5%	-12%	0	-3%[46.1 µM]	15
Cc1ccc(-c2nn(CC(=O)Nc3ccc4c(c3)nc3n4CCOC3)c(=O)c3ccccc23)cc1	10µM*	-2%	?	-1	-17%[46.1 µM]	25
NC(=O)c1ccc(NC(=O)COC(=O)c2ccc3c(c2)OCCO3)cc1	/	/	/	/	1%	/
Cc1cc(C)n2nc(SCC(=O)Nc3cccc(C(F)(F)F)c3)nc2n1	/	/	/	3	/	/
O=C(NCc1n[nH]c(=S)n1-c1ccccc1)c1ccc(S(=O)(=O)N2CCOCC2)cc1	8%[38.3 µM]	18µM*	-15%	8	-3%[46.1 µM]	?
CC(=O)N1CCN(c2ccc([N+](=O)[O-])c(-n3nc(C)cc3C)c2)CC1	-1%	-2%	-3%	/	18%	20
O=C(N/C=C/c1ccco1)NCc1ccccc1	-2%	22µM*	/	/	5%	/
CC1CC2=C(NC(=S)NC2c2cccc(F)c2)/C(=C/c2cccc(F)c2)C1 (stereo not given)	16%	1.3µM*	/	/	-52%	/
COc1ccc(NC(=O)c2sccc2SCc2cccc(C(F)(F)F)c2)cc1	22%	-6%	?	15	?	17
Cc1ccsc1/C=N/n1c(-c2ccccn2)n[nH]c1=S	3%	?	28µM*	/	-5%	?
O=C(CSc1nncs1)N1c2ccccc2Sc2ccccc21	22%[38.3 µM]	10µM*	-8%	10	15%[7.67 µM]	-18
CCOC(=O)c1sc(NC(=O)CSc2nnc(-c3ccco3)n2CC)c(C(=O)OCC)c1C	37%[38.3 µM]	?	?	-9[1.84 µM]	?	13
CCN(CCO)Cc1cn[nH]c1-c1ccc(C)c(C)c1	-2%[38.3 µM]	-6%	6%	4	-9%[7.67 µM]	-20
Fc1ccc(N/N=C2/CC(c3ccccc3)Oc3ccccc32)c(F)c1 (stereo not given)	14%	?	-29%	/	-10%	-94*
COc1ccc(N2CCN(Cc3nc4sc(C)c(C)c4c(=O)[nH]3)CC2)cc1	7%	4%	/	/	-2%	/
CCOC(=O)c1c2c(c(=S)n(-c3ccccc3)c1N)CCC2	/	14µM*	/	10	13%[46.1 µM]	-23
C/C=C/C(=O)N1c2ccccc2C(C)=CC1(C)C	1%	7%	/	/	-29%	/
Cc1ccc(N2CC(C(=O)N/N=C/c3cccc([N+](=O)[O-])c3)CC2=O)cc1 (stereo not given)	5%[38.3 µM]	-14%	-18%	?	-11%[46.1 µM]	-83*
COc1ccccc1NC(=O)CSc1nc2nc(C)cc(C)c2c(=O)[nH]1	7%[38.3 µM]	-1%	-4%	10	-14%[46.1 µM]	-9
CC[N+](CC)(CCO)CCCN1C(=O)C2CC=C(Cl)CC2C1=O (stereo not given)	13%[38.3 µM]	1%	-9%	-2	-9%[46.1 µM]	-81*
CCC(=O)N1CC23C=CC(CC2CC12CCCCC2)O3 (stereo not given)	-3%[38.3 µM]	16µM*	-4%	-13	-7%[46.1 µM]	-124*
O=C(CNC(=O)Cc1ccccc1)N=Nc1c(O)n(Cc2ccc3c(c2)OCO3)c2ccccc12	/	4µM*	/	4	-11%[46.1 µM]	?
CCC(=O)Nc1ccc(C(=O)Cn2ncc(Cl)c(Cl)c2=O)cc1	/	2.2µM*	/	/	?	/
SMILES	IMPase Li inh	ALDH1A1 block	HPGD block	IMPase cell inh	NPSR antag	PNC assembly inh
C=CCn1c(COc2ccccc2)nnc1SCC(=O)Nc1ccc2c(c1)OCCO2	3%[38.3 µM]	-8%	-3%	-13	-17%[46.1 µM]	?
CCN(CC)S(=O)(=O)c1ccc(NC(=O)Nc2cccc(C(F)(F)F)c2)cc1	25%[38.3 µM]	8%	-1%	10	16µM*	16
COc1cc(O)c(CCO)c2c1C(=O)C[C@@H](C)O2	3%	?	/	/	-17%	/
O=[N+]([O-])c1cc2c(cc1/C=N/NS(=O)(=O)c1ccc(Br)cc1)OCO2	17%	3.2µM*	/	/	-47%	/
CCOc1ccc(OCC)c(S(=O)(=O)N2CCOCC2)c1	8%	-3%	/	/	-1%	/
CCCCNC(=S)Nc1ccc([N+](=O)[O-])cc1	9%	?	-10%	/	-11%	?
COc1cccc(-c2ccc(=O)n(CC(=O)Nc3ccc(C(=O)N4CCCC4)cc3)n2)c1	11%[38.3 µM]	?	13µM*	0	-8%[46.1 µM]	32
O=C(NCc1ccncc1)c1c(F)c(F)c(F)c(F)c1F	-15%[38.3 µM]	1%	-6%	-2	-4%[46.1 µM]	-9
CCn1c(SCC(=O)OC)nnc1-c1ccccc1	4%	8%	/	/	13%	/
O=C(O)C1C2C=CC(O2)C1C(=O)Nc1ccc(S(=O)(=O)N2CCc3ccccc32)cc1 (stereo not given)	-9%[38.3 µM]	10µM*	-22%	-18	-5%[46.1 µM]	29
Cc1cccc(NC(=S)NNC(=O)COc2ccc(Cl)cc2Cl)c1	6%	6.3µM*	?	-1	-12%[46.1 µM]	65
O=C(CCN1C(=O)c2ccccc2C1=O)NC(=S)Nc1ccccc1Cl	1%	22µM*	-22%	/	-29%	-17
COc1ccc(NC(=O)C(NS(=O)(=O)c2ccc3c(c2)CCCN3C(C)=O)C(C)C)c(OC)c1 (stereo not given)	-8%[38.3 µM]	?	-7%	2	-10%[46.1 µM]	-3
O=C(CSc1ccc(Cl)cc1)Nc1cccc(-c2nnc(-c3ccco3)o2)c1	-3%	4%	-10%	1	-14%[46.1 µM]	47
O=C(CN1CCN(CC(=O)Nc2ccccc2C(F)(F)F)CC1)Nc1ccccc1F	6%	25µM*	-8%	18	-3%[46.1 µM]	?
CCOC(=O)c1cc(C(=O)Nc2ccc(C)c(F)c2)nn1C	6%[38.3 µM]	6%	-2%	8	-17%[46.1 µM]	0
CCOC(=O)Cc1csc(NC(=O)c2ccc(S(=O)(=O)N3CCCC3)cc2)n1	-7%[38.3 µM]	11µM*	-13%	1	-12%[46.1 µM]	26
Cc1nnc(SCC(=O)c2ccccc2F)n1Cc1ccccc1	/	/	/	/	-3%	/
O=C(NN1C(=O)/C(=C/C=C/c2ccco2)SC1=S)c1ccccc1O	/	/	/	/	36%	/
